Sampled rows, rich in hits. Any-hit rate of the full collection: about 2.4%.
D2 ag-1: agonists of human D2 dopamine receptor (beta-arrestin). P14416. DiscoveRx PathHunter D2 beta-arrestin, luminescence, 90 min; 100% = 57 uM dopamine signal. activation, % (no concentration beside the values). hit rate 0.084% among 360,000. AID 624465; in the data active = activation above about 40%; inconclusive = between about 15% and that limit
Target sequence (P14416 whole entry, looked up): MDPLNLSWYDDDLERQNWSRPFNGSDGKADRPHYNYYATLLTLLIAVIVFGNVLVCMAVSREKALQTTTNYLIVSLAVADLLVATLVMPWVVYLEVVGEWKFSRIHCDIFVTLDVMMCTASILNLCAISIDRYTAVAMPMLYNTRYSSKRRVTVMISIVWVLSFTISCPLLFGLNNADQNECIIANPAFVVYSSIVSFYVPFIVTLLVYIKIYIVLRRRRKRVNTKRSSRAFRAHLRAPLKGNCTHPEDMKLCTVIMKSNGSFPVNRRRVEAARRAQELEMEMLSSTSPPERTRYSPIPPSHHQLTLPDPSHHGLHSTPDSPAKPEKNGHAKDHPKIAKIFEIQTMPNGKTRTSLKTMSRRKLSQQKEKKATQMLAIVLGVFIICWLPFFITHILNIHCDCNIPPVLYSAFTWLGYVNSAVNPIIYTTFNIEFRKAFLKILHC
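Agonist mode: compounds alone added to overnight-plated D2 PathHunter cells for 90 min at 37 C, with 57 uM final dopamine (EC100) defining full response. Beta-arrestin recruitment detected by chemiluminescent reagent, read after 1 h at ambient temperature.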
D2 PAM-1: D2 dopamine receptor (human) potentiation | P14416 | HEK293 T-REx D2, calcium flux, EC20 dopamine potentiation | potentiation, % at 10 µM | hit rate 0.34% among 340,000 | AID 485347;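 active = potentiation over 3 SD above the plate norm, cut at about 30% in these data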
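Primary screen. Calcium kinetics in induced HEK293 T-REx D2 cells: compound pre-addition 180 s, EC20 dopamine, 180 s more.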
D2 PAM-2: human D2 receptor positive allosteric modulation; potentiation, % (test concentration not listed); DiscoveRx D2 beta-arrestin cells, luminescence, 90 min; 100% = 57 uM dopamine signal; hit rate 0.23% among 360,000; in the data active = potentiation above about 50%; inconclusive = mostly about 30% to 49%
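PathHunter D2 cells, attached overnight at 37 deg C, received compound in DMSO plus dopamine at EC20 (50 nM final) for 90 min at 37 deg C. Beta-arrestin recruitment was read as luminescence after 1 h with detection reagent at ambient temperature.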
D2 antag: antagonizes the human D2 dopamine receptor | HEK293 TREx D2 cells, calcium flux, dopamine EC80 | inhibition, % at 10 µM | hit rate 2% among 340,000 | AID 485344; in the data active = inhibition above about 30%; inactive = below that, where a call was filed
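Calcium flux kinetic readout in an inducible HEK293 TREx D2 line plated overnight at 30 C. After 180 s compound exposure, an EC80 dopamine challenge follows with another 180 s kinetic read to detect antagonism.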
D2 ag-2: D2 dopamine receptor (human) agonism; P14416; HEK293 T-REx D2 cells, calcium flux agonist mode; hit rate 0.53% among 340,000; activation, % at 2 µM;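 active = activation over 3 SD above normal in the single-dose calcium agonist read, cut at about 30% in these data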
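Tetracycline-induced HEK293 T-REx cells with force-coupled D2 receptor, plated overnight at 30 C, loaded with no-wash calcium dye. After a 10 s baseline, compound was pin-added and calcium flux read kinetically for 180 s; calcium rises flagged agonists.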
Large screens that a line does not name were inactive.

CC(C)OP(=O)(OC(C)C)C(Nc1ccc(C(=O)O)cc1)c1ccccc1 (stereo not drawn)	D2 PAM-1 30
C=CCc1cc(Cl)ccc1OCCN(C)C	D2 antag 53
O=C(CN1CCN(CCC(=O)Nc2ccccc2F)CC1)Nc1ccc(Cl)cc1	D2 antag 129
O=C(NNC1CC(=O)N(c2ccc(Br)cc2)C1=O)c1ccco1 (stereo not drawn)	D2 ag-2 37.5
COc1ccccc1CN1CC(C(=O)N2CCN(c3ccc(F)cc3)CC2)CC1=O (stereo not drawn)	D2 PAM-1 32.3
CNCCC=C1c2ccccc2CCc2ccccc21	D2 antag 42
COc1ccccc1CN1CC(C(=O)NCc2cccc(Cl)c2)CCC1=O (stereo not drawn)	D2 antag 36
O=C(N/C=N/OCc1ccc(Cl)cc1Cl)NOCc1c(Cl)cccc1Cl	D2 antag 30.7
C/C(=N/NC(=O)CN(c1ccccc1)S(=O)(=O)c1ccccc1)c1ccccc1O	D2 antag 52.1
CCN(CC)CCNC(=O)c1cc(Nc2ccc(OC)c(OC)c2)nc2ccccc12	D2 antag 43.0
COc1ccc2nc(SCC(C)=O)c(C#N)cc2c1	none
CCOC(=O)c1ccc(NS(=O)(=O)c2ccc(Br)s2)cc1	none (no result: D2 ag-1, D2 PAM-2, D2 antag)
CCOC(=O)c1c(S(=O)(=O)NCC(=O)Nc2ccc(C(C)=O)cc2)c(C)n(C)c1C	none (no result: D2 ag-1, D2 PAM-2, D2 antag)
Cc1ccc(C)c(NS(=O)(=O)c2ccc(OCC(=O)N3CCCC3)cc2)c1	none
CSC[C@@H]1NC(=S)N(c2ccc(C)cc2)C1=O	none
CCOc1ccccc1NC(=O)C(C)N(c1ccccc1)S(C)(=O)=O (stereo not drawn)	none (no result: D2 ag-1, D2 PAM-2, D2 antag)
COc1ccccc1C#Cc1cnc2c(c1)C(=O)N([C@H](C)CO)C[C@H](C)[C@@H](CN(C)S(=O)(=O)c1cn(C)cn1)O2	none (no result: D2 PAM-1, D2 antag, D2 ag-2)
Oc1ccc(Cl)cc1C=Nc1ccccc1Br	none
Cn1c(=O)c2sccc2n2c(CCC(=O)N3CCN(c4cccc(Cl)c4)CC3)nnc12	none (no result: D2 ag-1, D2 PAM-1, D2 PAM-2, D2 antag)
CC1CCN(CC[C@H]2CCCN2S(=O)(=O)c2cccc(O)c2)CC1	D2 antag 34
CCOc1ccc(-c2cc(CCCC(=O)NCCc3ccc(Cl)cc3)no2)cc1	none (no result: D2 ag-1, D2 PAM-2, D2 antag)
COC(=O)NC1(C(F)(F)F)C(=O)NC(C)=C1C(=O)OC (stereo not drawn)	D2 PAM-1 39
COc1cccc(Nc2nc(C(N)c3ccccc3)cs2)n1 (stereo not drawn)	none (no result: D2 PAM-1, D2 antag, D2 ag-2)
CCOc1ccc(N2CC(C(=O)NCCc3ccc(S(N)(=O)=O)cc3)CC2=O)cc1 (stereo not drawn)	D2 antag 38
COc1ccc(OCC(=O)Nc2ccccc2C(=O)NC2CC2)cc1	none
C/C(=N\Nc1ccc(S(=O)(=O)Nc2ccccc2)cc1[N+](=O)[O-])c1ccncc1	none (no result: D2 ag-1, D2 PAM-2, D2 antag, D2 ag-2)
O=C(Cc1cccc(NC(=O)C2CCCN(C(=O)CCc3ccccc3)C2)c1)Nc1ccc(C(=O)N2CCCCC2)cc1 (stereo not drawn)	none (no result: D2 PAM-1, D2 antag, D2 ag-2)
c1ccc(CNc2nc3ccccc3n3cnnc23)cc1	D2 PAM-1 41
O=C(NC1CCCC1)c1cc(-c2ccc(Cl)cc2Cl)on1	D2 antag 31
Cc1c(Cl)cccc1NC(=O)CCN1CCCCCC1	none
Cc1ccc(CCNC(=O)CCS(=O)(=O)c2cc3c(cc2C)NC(=O)CO3)cc1	D2 antag 42.6
Cc1ccc(C(C(=O)NC2CCCCC2)N(CCCN2CCOCC2)C(=O)c2snc(C(N)=O)c2N)cc1 (stereo not drawn)	D2 antag 49
CC(=O)c1cccc(NC(=O)c2ccc3c(c2)CCCC3)c1	D2 antag 33
CC1CCN(CCC(=O)Nc2ccc3c(c2)CCC3)CC1	none
CCN(CC)C(=O)C1=C(C)N(CCC2=CCCCC2)C(=O)C(CC(=O)NC(c2ccccc2)c2ccccc2)C1 (stereo not drawn)	none (no result: D2 PAM-1, D2 PAM-2, D2 antag, D2 ag-2)
CCCN(CCC)S(=O)(=O)c1ccc2c(c1)N(CC(=O)NCc1ccc(F)cc1Cl)C(=O)CS2	none (no result: D2 ag-1, D2 PAM-2, D2 antag)
COC(=O)c1cc(C(=O)Nc2ccc(S(=O)(=O)NC(C)(C)C)cc2)cc([N+](=O)[O-])c1	none
O=C(Nc1ccc(O)cc1C(=O)O)c1cccs1	D2 antag 35
CCOC(=O)c1c(NC(=O)CCCOc2ccccc2C)sc2c1CCC(C)C2 (stereo not drawn)	none (no result: D2 ag-1, D2 PAM-2, D2 antag)
COc1ccc(CNC(=O)COC(=O)c2n[nH]c3ccccc23)cc1	none
COc1ccc(C(=O)C2CCCN(Cc3cccn3-c3ccccn3)C2)cc1F (stereo not drawn)	none (no result: D2 antag, D2 ag-2)
COc1ccc(Cl)cc1NC(=S)NCCc1ccc(S(N)(=O)=O)cc1	none
CCOC(=O)C(NC(=O)c1ccccc1)(Nc1cc(C)on1)C(F)(F)F (stereo not drawn)	D2 antag 31.2
COc1ccccc1C(=O)C1CCCN(C(=O)c2ccccn2)C1 (stereo not drawn)	none
Cc1ccccc1NC(=O)c1ccc(NC(=O)c2ccco2)cc1	D2 antag 45
O=C(O)CN1C(=O)NC2(CCOc3ccccc32)C1=O (stereo not drawn)	none
COCCN1CC(O)=C(c2nc3ccccc3c(=O)[nH]2)C1=N	D2 antag 38.2
Cc1cccc(NC(=O)CNC(=O)CN2C(=O)NC3(CCCc4ccccc43)C2=O)c1C (stereo not drawn)	none
On1onc2c3cc(-c4ccccc4)nc3ccc21	D2 PAM-2 59
Cc1cc(C)n2nc(-c3cccnc3)nc2n1	none
Cc1ccccc1-c1ncnn1-c1sc2c(c1C#N)CCCCC2	none (no result: D2 ag-1, D2 PAM-2, D2 antag)
O=c1[nH]cc(C=NNc2ccccc2)c(=O)[nH]1	none (no result: D2 PAM-1, D2 antag, D2 ag-2)
CC(=O)N1CCc2cc(S(=O)(=O)NC(C(=O)Nc3ccc(C)cc3C)C(C)C)ccc21 (stereo not drawn)	none (no result: D2 ag-1, D2 PAM-2, D2 antag)
O=C(Nc1cccc(S(=O)(=O)C(F)F)c1)c1ccc(S(=O)(=O)N2CCCC2)cc1	D2 antag 59
COc1ccccc1C(O)c1ncc(-c2cccc3ccccc23)[nH]1 (stereo not drawn)	none (no result: D2 PAM-1, D2 antag, D2 ag-2)
O=C1N/C(=N/Nc2ccccc2)S/C1=C\c1ccccc1	D2 PAM-2 55
COc1ccc(/C=C(\NC(=O)c2ccccc2)C(=O)NC2CCS(=O)(=O)C2)cc1 (stereo not drawn)	none
O=C1C=C(c2cccs2)C[C@H](c2ccccc2)[C@H]1n1nnc([N+](=O)[O-])n1	D2 ag-1 inconclusive, D2 PAM-2 92
O=C(CCSCCC(=O)NCc1ccccc1)NCc1ccccc1	none
CS(=O)(=O)N1N=C(c2cccs2)CC1c1ccccc1 (stereo not drawn)	D2 antag 32
CCC(C)c1ccc(NC(=O)Nc2cccnc2)cc1 (stereo not drawn)	none
Cc1ccc(C)c(CN2CCCNC2=O)c1	D2 antag 30.8

Screens deposited in PubChem BioAssay by National Center for Advancing Translational Sciences (NCATS).
